Screens as filed in PubChem BioAssay.
Rows were chosen to be rich in hits. Some 1.4% of all compounds tested hit in one or more screens of this group.
SSB-PriA inh: blocks PriA binding to SSB C-terminal tail. actives 0.6% (n = 430,000). inhibition, % at 33 µM. AlphaScreen SSBct-PriA binding, biotinylated peptide. AID 1272365; in the data active = inhibition mostly above about 37%, no sharp cut-off; inactive = mostly below about 20%;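 also: plate controls were negative control peptide for no effect and reference peptide for full effect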
Sa ugtP lethal: kills S. aureus RN4220 lacking UgtP; S. aureus RN4220 ugtP deletion, OD600 growth, 16 h; growth inhibition, % (test concentration not listed); actives 0.54% (n = 330,000); AID 1259309; in the data active = growth inhibition above about 68%;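 also: plate controls were untreated wells for no effect and antibiotic for full effect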
CCHFV vOTU inh: blocks the CCHF virus ovarian tumor domain protease; CCHFV vOTU protease, Pep-AMC fluorescence; actives 0.55% (n = 370,000); inhibition, % at 11.5 µM; in the data active = inhibition above about 30%; also: 0% = vehicle wells with enzyme and 100% = no enzyme wells
Mtb hypoxia rep: reduces hypoxia-regulated biosensor signal in M. tuberculosis | M. tuberculosis hypoxia-regulated fluorescent reporter, fluorescence | fluorescence inhibition, % (test concentration not listed) | actives 0.1% (n = 300,000) | AID 1159583; in the data active = fluorescence inhibition mostly above about 23%, no sharp cut-off; inactive = mostly below about 17%
RN4220 kill: S. aureus RN4220 growth inhibition. actives 0.33% (n = 330,000). inhibition, % (test concentration not listed). OD600, 16 h; in the data active = inhibition above about 85%;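 also: plate controls were untreated cells for no effect and reference antibiotic for full effect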
The depositor's hits bear a star; · = no result shown; ! = a repeat was not active.

SMILES	SSB-PriA inh	Sa ugtP lethal	CCHFV vOTU inh	Mtb hypoxia rep	RN4220 kill
O=[N+]([O-])c1cc2cccnc2c2ncccc12	48*	-2	-3	·	4
CN(C)c1nc(-c2ccccn2)nnc1-c1ccccc1	98*	3	9	·	13
Clc1nc(-c2ccccn2)n[nH]1	163*	·	·	·	·
O=Nc1c2nc3ccccc3n(O)c-2c2ccccc12	·	90*	-5	-72	9
NC(=Nc1nc2ccccc2o1)NC(=O)c1ccc(F)cc1	-5	·	·	·	·
CCC[C@@H](CN1CCC[C@H]1CN1C(N)=NC[C@H]1C(C)C)N1C[C@@H](Cc2ccccc2)N(CCCC2CCCC2)C1=N	2	101*	13	·	100*
Cc1ccccc1C=NNc1ccnc2cc(Cl)ccc12	3	99*	·	16	98*
COc1ccccc1NC(=O)CSc1nnc(-c2ccccn2)n1Cc1ccco1	63*	-5	-4	1	0
O=C(c1cc2n(n1)CCCO2)N1CCS[C@H](c2ccccc2)CC1	-4	·	·	·	·
O=C(Nc1nnc(-c2ccccc2Cl)o1)c1nc2ccccc2s1	-6	100*	13	7	99*
N#CC1=C(S)N(c2ccccc2)C(c2ccc(-c3cc(Cl)ccc3Cl)o2)NC1=O (centres undefined)	-5	7	10	10	10
O=C(NCCn1ccnc1-c1cnccn1)NCc1cccs1	42	·	·	·	·
CC(=O)Nc1ccc(NC(=O)C2(C)Cc3c(-c4cccc(C(F)(F)F)c4)ccnc3O2)cc1 (centres undefined)	·	·	2	·	·
COc1cc(Br)c(/C=C/c2ccc3cccc(O)c3n2)cc1OC	-16	4	3	14	0
O=c1[nH]c2ccc(NCc3ccccc3OCc3ccc(Cl)cc3)cc2[nH]1	92*	-12	7	2	4
COc1ccc(C)cc1Nc1n[n+](-c2ccccc2)c(-c2ccc(OC)c(OC)c2OC)s1	5	-20	-2	·	-6
Cc1ccc(-c2csc(NC(=O)c3ccc(S(=O)(=O)N4CCc5ccccc5C4)cc3)n2)o1	-21	·	·	·	·
Nc1ccc(Br)c2c1C(=O)c1ccccc1C2=O	20	30	·	-83	1
CCN(C[C@H]1N[C@@](Cc2ccccc2)(C(=O)OC)[C@H]2C(=O)N(Cc3ccccc3)C(=O)[C@@H]12)C(=O)Nc1ccc(C(F)(F)F)cc1	-3	100*	12	-16	100*
Cc1c(CCOC(=O)C23CC4(C)CC(C)(CC(C)(C4)C2)C3)sc[n+]1CC(=O)c1ccccc1	6	100*	18	5	98*
O=C(Nc1nnc(-c2ccc(Br)s2)o1)c1nc2ccccc2s1	-16	·	·	·	·
Cc1nc2n(c(=O)c1C)[C@@H](CC(=O)NCCn1nc(C3CC3)n(-c3ccccc3)c1=O)CS2	-7	·	·	·	·
Cc1cc(NC(=O)COc2ccccc2F)n(-c2nc3c(cnn3-c3cccc(C)c3C)c(=O)[nH]2)n1	43*	·	·	·	·
N#Cc1cccc(C(=O)N2CCN(c3cc4c(nn3)CCCC4)CC2)c1	3	·	·	·	·
COCCCn1c(NS(=O)(=O)c2ccc(C)cc2)c(S(=O)(=O)c2ccc(C)cc2)c2nc3ccccc3nc21	59*	·	·	·	·
SMILES	SSB-PriA inh	Sa ugtP lethal	CCHFV vOTU inh	Mtb hypoxia rep	RN4220 kill
O=[N+]([O-])c1c(Nc2cccc(O)c2)cc(Cl)c2nonc12	3	·	6	·	·
O=C(NC(CO)C(O)c1ccc([N+](=O)[O-])cc1)C(Cl)Cl (centres undefined)	-4	96*	3	·	89*
O=C(/C=C/c1ccc2c(c1)OCO2)c1c(O)n(CCC2=CCCCC2)c(=O)[nH]c1=O	-25	100*	3	1	100*
COc1ccc(CSc2cccc3cccnc23)cc1[N+](=O)[O-]	45*	17	1	12	41
CC(=NNC(=O)c1ccc(Cl)cc1)c1cccc(NC(=O)C(C)C)c1	-13	1	·	-6	-5
CCOc1ccc(C2C(=C(O)c3ccc(F)cc3)C(=O)C(=O)N2CCCN(C)C)cc1 (centres undefined)	-14	·	·	·	·
O=C(CCS(=O)(=O)c1ccccc1)Nc1cnc2cc(C(F)(F)F)nn2c1	6	·	·	·	·
O=C(c1ccc(Br)o1)N1CCN(CC(O)C2CC2)CC1 (centres undefined)	-23	·	·	·	·
CN1CCN(c2nc3ccc(OC(=O)c4ccc(Cl)s4)cc3s2)CC1	-5	·	·	·	·
C[n+]1cccc2ccc3cccnc3c21	49	·	·	·	·
CCN(CC)S(=O)(=O)c1cc(NC(=O)CN2C(=O)NC3(CCCc4ccccc43)C2=O)ccc1C (centres undefined)	13	-6	11	5	-4
COc1cccc(/C=C2\SC(=S)N(NS(=O)(=O)c3ccc(C)cc3)C2=O)c1OC	·	·	16	·	·
COC(=O)c1ccc(C(c2c(C)[nH][nH]c2=O)c2c(C)[nH][nH]c2=O)cc1	-7	6	-6	8	2
COc1cccc(C(=O)NC(=S)Nc2ccc(N3CCCC3)cc2)c1	80	87*	13	·	3
COc1ccc(S(=O)(=O)NCc2ccco2)cc1C(=O)N1CCCCC1	-12	3	7	11	4
CCOC(=O)C1=C(Cc2ccc(F)cc2)C(=O)c2ccccc2C1=O	25	6	71*	3	27
O=C(/C=C/c1cc(Br)ccc1O)c1ccco1	2	92*	0	18	91*
CN(CC=CC#CC(C)(C)C)Cc1cccc2ccccc12	·	89*	·	1	-6
CN(C)c1ccc(C(c2cc(C(C)(C)C)c(O)c(C(C)(C)C)c2)N2CCCC2)cc1 (centres undefined)	-1	·	·	·	·
O=C(NCCn1ccn2nccc12)C1c2ccccc2Oc2ccccc21	-13	·	·	·	·
CCCCNc1c([N+](=O)[O-])cc(C)cc1[N+](=O)[O-]	76*	3	-4	7	8
O=C(NCCCc1ccccc1)c1ccc2c(=O)nc3c(-c4cccc(F)c4)n[nH]n3c2c1	-16	·	·	·	·
CC(=O)NCC(=O)OCC(=O)Nc1ccc(C(C)=O)cc1	-6	10	2	·	4
COc1ccc(N=C2S/C(=C\c3cc(C)n(C)c3C)C(=O)N2C)cc1	39*	·	13	·	·
O=C(O)CCCN1C(=O)/C(=C/c2cn(-c3ccccc3)nc2-c2cccs2)SC1=S	21	83*	13	0	50
SMILES	SSB-PriA inh	Sa ugtP lethal	CCHFV vOTU inh	Mtb hypoxia rep	RN4220 kill
O=C(CN1CCC(Cn2c(C(F)(F)F)nc3ccccc32)CC1)N1CCc2ccccc21	1	·	·	·	·
CC(=O)C1C(CCc2ccccc2)NC(=O)N(Cc2ccccc2)C1C (centres undefined)	·	2	·	-4	6
O=C(Nc1nc(-c2ccccn2)cs1)c1ccc(N2CCOCC2)c([N+](=O)[O-])c1	92*	·	·	·	·
CCOC(=O)c1sc(NC(=O)Cc2ccc(S(C)(=O)=O)cc2)nc1-c1ccccc1	2	·	·	·	·
O=[N+]([O-])c1ccccc1N1CCN(c2ccc([N+](=O)[O-])c3cccnc23)CC1	75*	·	·	·	·
CCCCCCC(=O)O	-15	6	-6	·	3
O=C(c1cc2ccccc2o1)N1CCC(CNS(=O)(=O)c2ccc(C(F)(F)F)cc2)CC1	-4	·	·	·	·
O=C(NCCCn1ccnc1)C(=O)Nc1ccc2c(c1)N(S(=O)(=O)c1cccs1)CCC2	51*	·	·	·	·
